# In PMC7862700, “An all-to-all approach to the identification of sequence-specific readers for epigenetic DNA modifications on cytosine”:
# Columns and labels:
# Test in all cases: DAPPL (digital affinity profiling via proximity ligation, sequencing); 10 mM Tris-HCl pH 7.5, 50 mM NaCl, 1 mM DTT, 4% glycerol, room temperature, 30 min; GST-TFs on glutathione beads, 16-mer random dsDNA library, 0.1% formaldehyde crosslink after washing; high values mean tight binding
# FLI1 = molecular target: T1, FLI1 (Homo sapiens, UniProt Q01543 1-452); conditions: protein: recombinant; tags: N-terminal GST; dsDNA, one strand shown
# T1 sequence: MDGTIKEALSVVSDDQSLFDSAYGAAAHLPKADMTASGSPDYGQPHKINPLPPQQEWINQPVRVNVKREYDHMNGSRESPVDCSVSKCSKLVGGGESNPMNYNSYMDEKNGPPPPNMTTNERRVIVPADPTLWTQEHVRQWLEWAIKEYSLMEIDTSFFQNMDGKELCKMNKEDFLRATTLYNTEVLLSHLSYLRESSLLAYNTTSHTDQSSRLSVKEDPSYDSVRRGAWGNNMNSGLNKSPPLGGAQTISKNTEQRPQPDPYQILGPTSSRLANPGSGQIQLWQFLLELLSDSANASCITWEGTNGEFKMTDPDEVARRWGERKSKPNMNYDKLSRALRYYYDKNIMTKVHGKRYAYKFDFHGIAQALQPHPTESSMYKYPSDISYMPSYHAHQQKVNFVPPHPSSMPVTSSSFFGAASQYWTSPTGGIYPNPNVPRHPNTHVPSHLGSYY
# Method in brief: (§1)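 GST fusions of human transcription factors were expressed in yeast and captured with glutathione beads. Once given DNA barcodes and pooled alongside a tag-only sample, they were incubated for 30 min at room temperature with 200 nmole of a random double-stranded 16-mer DNA library in Tris/NaCl/DTT/glycerol buffer, then washed, crosslinked (0.1% formaldehyde), proximity-ligated, PCR-amplified and sequenced on an Illumina NextSeq500. The binding signal of each hexamer is its read frequency for a factor divided by its frequency for the tag-only sample.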
# ELK1 = molecular target: T2, ELK1 (Homo sapiens, UniProt P19419 1-428); conditions: protein: recombinant; tags: N-terminal GST; dsDNA, one strand shown
# T2 sequence: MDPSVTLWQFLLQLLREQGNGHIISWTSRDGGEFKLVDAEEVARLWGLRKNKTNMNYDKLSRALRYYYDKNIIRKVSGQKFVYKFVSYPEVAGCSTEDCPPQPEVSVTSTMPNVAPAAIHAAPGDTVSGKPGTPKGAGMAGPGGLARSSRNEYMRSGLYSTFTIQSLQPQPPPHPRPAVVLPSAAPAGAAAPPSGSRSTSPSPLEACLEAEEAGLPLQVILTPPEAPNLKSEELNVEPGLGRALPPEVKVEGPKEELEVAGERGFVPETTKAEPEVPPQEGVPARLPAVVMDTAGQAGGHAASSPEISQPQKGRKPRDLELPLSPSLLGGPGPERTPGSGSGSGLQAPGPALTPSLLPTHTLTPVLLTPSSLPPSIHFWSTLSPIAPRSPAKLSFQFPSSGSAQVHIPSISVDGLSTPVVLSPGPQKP
# Method in brief: as §1
# GABPA = molecular target: T3, GABPA (Homo sapiens, UniProt Q06546 1-454); conditions: protein: recombinant; tags: N-terminal GST; dsDNA, one strand shown
# T3 sequence: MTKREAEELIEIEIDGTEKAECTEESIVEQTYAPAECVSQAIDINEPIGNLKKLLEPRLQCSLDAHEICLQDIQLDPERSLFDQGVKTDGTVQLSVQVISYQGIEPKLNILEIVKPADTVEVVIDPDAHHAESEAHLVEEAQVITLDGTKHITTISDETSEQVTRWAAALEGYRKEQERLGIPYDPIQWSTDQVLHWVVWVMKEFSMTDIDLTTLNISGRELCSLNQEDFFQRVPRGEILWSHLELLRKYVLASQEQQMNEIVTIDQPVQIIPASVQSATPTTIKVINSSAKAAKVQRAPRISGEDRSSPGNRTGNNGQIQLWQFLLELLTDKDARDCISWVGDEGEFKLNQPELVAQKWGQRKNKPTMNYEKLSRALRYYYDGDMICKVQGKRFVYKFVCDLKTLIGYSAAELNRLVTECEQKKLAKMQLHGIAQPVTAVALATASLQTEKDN
# Method in brief: as §1
# ERG = molecular target: T4, ERG (Homo sapiens, UniProt P11308 1-479); conditions: protein: recombinant; tags: N-terminal GST; dsDNA, one strand shown
# T4 sequence: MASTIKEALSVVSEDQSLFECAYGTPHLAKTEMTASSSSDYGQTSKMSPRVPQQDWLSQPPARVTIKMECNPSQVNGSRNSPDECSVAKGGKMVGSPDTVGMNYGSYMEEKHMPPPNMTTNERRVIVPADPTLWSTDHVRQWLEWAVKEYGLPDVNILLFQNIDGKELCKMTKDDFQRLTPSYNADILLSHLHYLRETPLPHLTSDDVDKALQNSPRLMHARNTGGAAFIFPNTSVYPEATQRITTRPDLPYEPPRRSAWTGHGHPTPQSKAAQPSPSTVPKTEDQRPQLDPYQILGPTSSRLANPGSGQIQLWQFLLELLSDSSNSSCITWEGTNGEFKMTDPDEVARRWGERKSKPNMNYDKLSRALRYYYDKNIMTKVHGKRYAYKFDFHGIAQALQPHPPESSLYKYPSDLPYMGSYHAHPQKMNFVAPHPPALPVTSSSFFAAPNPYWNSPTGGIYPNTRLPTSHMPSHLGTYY
# Method in brief: as §1
# ELF1 = ELF1 (Homo sapiens, UniProt P32519 1-619); conditions: protein: recombinant; tags: N-terminal GST; dsDNA, one strand shown
# Method in brief: as §1
# EHF = molecular target: T5, EHF (Homo sapiens, UniProt Q9NZC4 1-300); conditions: protein: recombinant; tags: N-terminal GST; dsDNA, one strand shown
# T5 sequence: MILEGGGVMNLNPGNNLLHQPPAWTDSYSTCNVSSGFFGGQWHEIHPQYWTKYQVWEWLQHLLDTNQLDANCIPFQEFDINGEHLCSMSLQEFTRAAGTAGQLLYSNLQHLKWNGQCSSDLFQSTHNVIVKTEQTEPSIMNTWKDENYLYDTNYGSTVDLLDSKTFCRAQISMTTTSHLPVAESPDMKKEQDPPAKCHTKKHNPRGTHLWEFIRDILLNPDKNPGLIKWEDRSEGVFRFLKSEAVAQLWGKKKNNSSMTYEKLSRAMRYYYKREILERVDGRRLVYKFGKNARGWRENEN
# Method in brief: as §1
# SPI1 = SPI1 (Homo sapiens, UniProt P17947 1-270); conditions: protein: recombinant; tags: N-terminal GST; dsDNA, one strand shown
# Method in brief: as §1
# SPIB = SPIB (Homo sapiens, UniProt Q01892 1-262); conditions: protein: recombinant; tags: N-terminal GST; dsDNA, one strand shown
# Method in brief: as §1
# ELK3 = molecular target: T6, ELK3 (Homo sapiens, UniProt P41970 1-407); conditions: protein: recombinant; tags: N-terminal GST; dsDNA, one strand shown
# T6 sequence: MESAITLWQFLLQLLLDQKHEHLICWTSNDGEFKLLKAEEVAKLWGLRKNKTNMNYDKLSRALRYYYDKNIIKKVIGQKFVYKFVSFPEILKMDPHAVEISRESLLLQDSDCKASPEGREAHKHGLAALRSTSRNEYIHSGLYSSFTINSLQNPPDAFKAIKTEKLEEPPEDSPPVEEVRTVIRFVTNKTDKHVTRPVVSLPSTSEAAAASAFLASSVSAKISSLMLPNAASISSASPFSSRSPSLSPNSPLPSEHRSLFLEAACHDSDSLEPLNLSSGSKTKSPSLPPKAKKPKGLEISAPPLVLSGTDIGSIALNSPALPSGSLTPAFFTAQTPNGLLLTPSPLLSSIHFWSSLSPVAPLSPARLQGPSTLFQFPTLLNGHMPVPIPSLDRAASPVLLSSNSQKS
# Method in brief: as §1
# FEV = molecular target: T7, FEV (Homo sapiens, UniProt Q99581 1-238); conditions: protein: recombinant; tags: N-terminal GST; dsDNA, one strand shown
# T7 sequence: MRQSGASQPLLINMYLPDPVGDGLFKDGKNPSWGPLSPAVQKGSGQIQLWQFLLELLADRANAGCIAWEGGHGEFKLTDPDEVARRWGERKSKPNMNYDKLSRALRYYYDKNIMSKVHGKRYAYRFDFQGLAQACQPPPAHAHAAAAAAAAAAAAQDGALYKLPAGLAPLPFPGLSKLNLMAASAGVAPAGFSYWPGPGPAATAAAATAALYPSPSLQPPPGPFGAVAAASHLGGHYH
# Method in brief: as §1
# ETV5 = ETV5 (Homo sapiens, UniProt P41161 1-510); conditions: protein: recombinant; tags: N-terminal GST; dsDNA, one strand shown
# Method in brief: as §1
# HSF1 = HSF1 (Homo sapiens, UniProt Q00613 1-529); conditions: protein: recombinant; tags: N-terminal GST; chain copies: 3; dsDNA, one strand shown
# Method in brief: as §1
# SPIC = molecular target: T8, SPIC (Homo sapiens, UniProt Q8N5J4 1-248); conditions: protein: recombinant; tags: N-terminal GST; dsDNA, one strand shown
# T8 sequence: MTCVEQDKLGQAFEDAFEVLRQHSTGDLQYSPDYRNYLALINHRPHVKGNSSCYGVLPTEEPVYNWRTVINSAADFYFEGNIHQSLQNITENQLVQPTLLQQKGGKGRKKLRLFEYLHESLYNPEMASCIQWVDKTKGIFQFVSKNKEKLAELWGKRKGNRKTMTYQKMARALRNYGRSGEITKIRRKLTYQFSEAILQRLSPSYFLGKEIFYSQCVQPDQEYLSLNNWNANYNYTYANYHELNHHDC
# Method in brief: as §1
# ELF4 = ELF4 (Homo sapiens, UniProt Q99607 1-663); conditions: protein: recombinant; tags: N-terminal GST; dsDNA, one strand shown
# Method in brief: as §1
# ELK4 = molecular target: T9, ELK4 (Homo sapiens, UniProt P28324-2 1-405); conditions: protein: recombinant; tags: N-terminal GST; dsDNA, one strand shown
# T9 sequence: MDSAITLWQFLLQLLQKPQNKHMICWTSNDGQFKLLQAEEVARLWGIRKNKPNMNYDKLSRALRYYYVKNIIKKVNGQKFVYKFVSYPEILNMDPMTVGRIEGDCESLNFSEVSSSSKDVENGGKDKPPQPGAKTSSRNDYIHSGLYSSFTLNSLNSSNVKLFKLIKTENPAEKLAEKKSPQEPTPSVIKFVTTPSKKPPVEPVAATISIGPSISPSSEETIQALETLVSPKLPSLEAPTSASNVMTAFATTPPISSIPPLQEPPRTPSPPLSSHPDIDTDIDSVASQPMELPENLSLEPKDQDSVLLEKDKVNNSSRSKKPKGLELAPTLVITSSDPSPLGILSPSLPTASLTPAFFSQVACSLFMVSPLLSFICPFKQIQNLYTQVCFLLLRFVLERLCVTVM
# Method in brief: as §1
# ETV2 = molecular target: T10, ETV2 (Homo sapiens, UniProt O00321 1-342); conditions: protein: recombinant; tags: N-terminal GST; dsDNA, one strand shown
# T10 sequence: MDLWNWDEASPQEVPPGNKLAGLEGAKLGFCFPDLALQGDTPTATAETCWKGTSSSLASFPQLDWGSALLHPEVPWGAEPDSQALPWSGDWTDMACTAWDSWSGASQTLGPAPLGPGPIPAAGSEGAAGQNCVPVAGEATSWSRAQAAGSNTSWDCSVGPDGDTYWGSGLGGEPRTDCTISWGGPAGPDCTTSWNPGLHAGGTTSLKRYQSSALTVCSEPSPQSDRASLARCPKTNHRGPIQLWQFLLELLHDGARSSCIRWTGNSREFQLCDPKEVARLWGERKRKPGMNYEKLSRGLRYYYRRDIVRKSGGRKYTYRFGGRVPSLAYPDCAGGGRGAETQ
# Method in brief: as §1
# ELF3 = molecular target: T11, ELF3 (Homo sapiens, UniProt P78545 1-371); conditions: protein: recombinant; tags: N-terminal GST; dsDNA, one strand shown
# T11 sequence: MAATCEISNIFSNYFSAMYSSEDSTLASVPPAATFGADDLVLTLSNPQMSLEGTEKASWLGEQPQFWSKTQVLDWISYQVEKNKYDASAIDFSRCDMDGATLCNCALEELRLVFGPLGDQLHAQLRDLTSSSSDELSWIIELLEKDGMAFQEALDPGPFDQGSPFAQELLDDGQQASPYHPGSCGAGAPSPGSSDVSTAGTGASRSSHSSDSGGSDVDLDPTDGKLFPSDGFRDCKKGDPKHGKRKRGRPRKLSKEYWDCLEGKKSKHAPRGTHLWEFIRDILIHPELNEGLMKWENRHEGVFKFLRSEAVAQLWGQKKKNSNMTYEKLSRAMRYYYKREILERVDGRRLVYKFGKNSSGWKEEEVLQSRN
# Method in brief: as §1
# CRX = CRX (Homo sapiens, UniProt O43186 1-299); conditions: protein: recombinant; tags: N-terminal GST; dsDNA, one strand shown
# Method in brief: as §1
# ETV1 = ETV1 (Homo sapiens, UniProt P50549 1-477); conditions: protein: recombinant; tags: N-terminal GST; dsDNA, one strand shown
# Method in brief: as §1
# Chain of ETV1 (P50549 whole entry): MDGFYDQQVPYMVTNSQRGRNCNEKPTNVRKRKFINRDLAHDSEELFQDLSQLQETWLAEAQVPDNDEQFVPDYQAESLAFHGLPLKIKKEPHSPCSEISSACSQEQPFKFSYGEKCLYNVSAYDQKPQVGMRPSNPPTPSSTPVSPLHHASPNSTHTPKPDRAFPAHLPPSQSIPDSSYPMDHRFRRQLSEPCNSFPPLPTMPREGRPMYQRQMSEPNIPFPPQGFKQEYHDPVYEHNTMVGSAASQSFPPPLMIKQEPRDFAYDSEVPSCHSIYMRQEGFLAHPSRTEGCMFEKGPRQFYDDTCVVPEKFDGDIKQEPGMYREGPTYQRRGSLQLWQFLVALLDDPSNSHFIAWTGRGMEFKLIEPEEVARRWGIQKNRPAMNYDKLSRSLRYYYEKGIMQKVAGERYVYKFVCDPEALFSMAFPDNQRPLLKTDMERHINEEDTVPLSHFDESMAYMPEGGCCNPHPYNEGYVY
# Chain of ELF1 (P32519 whole entry): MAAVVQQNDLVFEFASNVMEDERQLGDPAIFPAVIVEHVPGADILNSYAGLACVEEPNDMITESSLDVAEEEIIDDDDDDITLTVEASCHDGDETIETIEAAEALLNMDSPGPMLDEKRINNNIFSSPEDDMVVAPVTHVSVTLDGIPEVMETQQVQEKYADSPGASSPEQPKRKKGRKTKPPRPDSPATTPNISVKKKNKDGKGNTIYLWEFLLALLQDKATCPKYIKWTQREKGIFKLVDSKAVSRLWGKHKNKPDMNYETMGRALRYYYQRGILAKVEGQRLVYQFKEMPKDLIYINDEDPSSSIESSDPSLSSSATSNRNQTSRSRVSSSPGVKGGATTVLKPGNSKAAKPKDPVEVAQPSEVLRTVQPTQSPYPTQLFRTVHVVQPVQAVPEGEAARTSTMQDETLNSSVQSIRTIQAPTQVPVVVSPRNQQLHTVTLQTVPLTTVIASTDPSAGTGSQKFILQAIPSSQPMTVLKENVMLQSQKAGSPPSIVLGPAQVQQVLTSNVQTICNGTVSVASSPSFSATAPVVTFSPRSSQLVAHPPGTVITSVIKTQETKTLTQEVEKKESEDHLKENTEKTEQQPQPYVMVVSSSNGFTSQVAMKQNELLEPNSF
# Chain of HSF1 (Q00613 whole entry): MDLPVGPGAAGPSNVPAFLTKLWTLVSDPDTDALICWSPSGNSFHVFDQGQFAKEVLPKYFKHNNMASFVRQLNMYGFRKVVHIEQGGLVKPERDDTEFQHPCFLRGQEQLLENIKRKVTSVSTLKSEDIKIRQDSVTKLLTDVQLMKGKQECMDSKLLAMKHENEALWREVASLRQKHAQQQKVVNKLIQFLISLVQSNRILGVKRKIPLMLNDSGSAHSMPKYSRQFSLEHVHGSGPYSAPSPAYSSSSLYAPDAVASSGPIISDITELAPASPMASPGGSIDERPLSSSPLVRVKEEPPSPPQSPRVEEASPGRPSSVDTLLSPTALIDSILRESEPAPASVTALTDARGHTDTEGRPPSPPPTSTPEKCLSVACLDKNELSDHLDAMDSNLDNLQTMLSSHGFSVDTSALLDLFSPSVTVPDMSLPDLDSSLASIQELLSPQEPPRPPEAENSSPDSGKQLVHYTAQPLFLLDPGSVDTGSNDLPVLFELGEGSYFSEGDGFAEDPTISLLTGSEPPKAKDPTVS
# Chain of CRX (O43186 whole entry): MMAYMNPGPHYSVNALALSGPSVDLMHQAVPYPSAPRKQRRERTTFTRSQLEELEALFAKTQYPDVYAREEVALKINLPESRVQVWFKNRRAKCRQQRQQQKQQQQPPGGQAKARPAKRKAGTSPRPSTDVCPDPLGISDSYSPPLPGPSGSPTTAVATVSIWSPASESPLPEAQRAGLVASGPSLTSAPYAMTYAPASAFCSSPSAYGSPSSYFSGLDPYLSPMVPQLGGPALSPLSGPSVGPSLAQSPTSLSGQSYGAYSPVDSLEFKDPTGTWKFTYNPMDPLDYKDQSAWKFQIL
# Chain of ETV5 (P41161 whole entry): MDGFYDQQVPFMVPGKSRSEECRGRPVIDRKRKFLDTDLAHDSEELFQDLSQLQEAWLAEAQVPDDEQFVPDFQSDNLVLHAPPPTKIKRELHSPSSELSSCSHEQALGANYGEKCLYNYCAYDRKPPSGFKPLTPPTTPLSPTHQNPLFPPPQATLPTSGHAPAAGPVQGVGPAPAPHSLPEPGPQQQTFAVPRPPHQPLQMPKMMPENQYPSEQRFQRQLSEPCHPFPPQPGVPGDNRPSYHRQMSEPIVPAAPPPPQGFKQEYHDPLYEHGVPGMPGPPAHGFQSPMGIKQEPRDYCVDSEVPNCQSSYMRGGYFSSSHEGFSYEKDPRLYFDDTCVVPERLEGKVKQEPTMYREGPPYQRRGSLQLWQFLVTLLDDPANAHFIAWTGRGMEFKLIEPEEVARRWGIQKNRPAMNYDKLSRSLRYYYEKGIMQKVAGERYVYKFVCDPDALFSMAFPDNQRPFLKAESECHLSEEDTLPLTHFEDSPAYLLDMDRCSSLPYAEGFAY
# Chain of SPIB (Q01892 whole entry): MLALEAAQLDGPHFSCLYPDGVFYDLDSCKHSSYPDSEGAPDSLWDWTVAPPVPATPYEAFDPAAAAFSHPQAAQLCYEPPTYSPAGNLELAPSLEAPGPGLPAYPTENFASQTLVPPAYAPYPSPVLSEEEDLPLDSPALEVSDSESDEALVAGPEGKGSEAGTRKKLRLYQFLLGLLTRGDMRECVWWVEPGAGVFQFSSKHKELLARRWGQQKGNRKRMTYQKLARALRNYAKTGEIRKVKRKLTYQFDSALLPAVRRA
# Chain of ELF4 (Q99607 whole entry): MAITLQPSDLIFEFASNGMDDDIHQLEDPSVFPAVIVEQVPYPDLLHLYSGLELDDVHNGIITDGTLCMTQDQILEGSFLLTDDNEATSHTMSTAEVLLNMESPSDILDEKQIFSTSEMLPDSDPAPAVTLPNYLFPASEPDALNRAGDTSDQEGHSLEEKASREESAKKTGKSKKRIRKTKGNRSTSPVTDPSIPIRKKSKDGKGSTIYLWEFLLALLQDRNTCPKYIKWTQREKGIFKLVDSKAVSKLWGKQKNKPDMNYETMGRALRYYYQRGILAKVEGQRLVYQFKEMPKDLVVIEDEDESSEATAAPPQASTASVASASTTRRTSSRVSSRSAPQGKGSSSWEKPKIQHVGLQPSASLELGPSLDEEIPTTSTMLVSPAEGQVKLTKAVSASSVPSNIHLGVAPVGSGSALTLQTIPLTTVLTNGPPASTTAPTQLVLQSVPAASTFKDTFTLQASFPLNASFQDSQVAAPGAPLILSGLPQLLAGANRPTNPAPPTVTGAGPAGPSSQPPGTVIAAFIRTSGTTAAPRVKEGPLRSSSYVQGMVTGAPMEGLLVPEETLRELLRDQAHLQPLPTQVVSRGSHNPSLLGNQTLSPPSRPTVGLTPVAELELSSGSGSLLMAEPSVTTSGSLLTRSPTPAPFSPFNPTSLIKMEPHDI
sequence,measurement,setting,value
TTGAAA,binding signal,FLI1,"1.22 fold enrichment (6-mer frequency, TF over GST control)"
same,binding signal,ELK1,"1.25 fold enrichment (6-mer frequency, TF over GST control)"
same,binding signal,GABPA,"1.11 fold enrichment (6-mer frequency, TF over GST control)"
same,binding signal,ERG,"1.09 fold enrichment (6-mer frequency, TF over GST control)"
same,binding signal,ELF1,"1.23 fold enrichment (6-mer frequency, TF over GST control)"
same,binding signal,EHF,"1.23 fold enrichment (6-mer frequency, TF over GST control)"
same,binding signal,SPI1,"1.18 fold enrichment (6-mer frequency, TF over GST control)"
same,binding signal,SPIB,"1.1 fold enrichment (6-mer frequency, TF over GST control)"
same,binding signal,ELK3,"1.09 fold enrichment (6-mer frequency, TF over GST control)"
same,binding signal,FEV,"1.13 fold enrichment (6-mer frequency, TF over GST control)"
same,binding signal,ETV5,"1.18 fold enrichment (6-mer frequency, TF over GST control)"
same,binding signal,HSF1,"1.24 fold enrichment (6-mer frequency, TF over GST control)"
same,binding signal,SPIC,"1.15 fold enrichment (6-mer frequency, TF over GST control)"
same,binding signal,ELF4,"1.21 fold enrichment (6-mer frequency, TF over GST control)"
same,binding signal,ELK4,"1.18 fold enrichment (6-mer frequency, TF over GST control)"
same,binding signal,ETV2,"1.28 fold enrichment (6-mer frequency, TF over GST control)"
same,binding signal,ELF3,"1.13 fold enrichment (6-mer frequency, TF over GST control)"
same,binding signal,CRX,"1.24 fold enrichment (6-mer frequency, TF over GST control)"
same,binding signal,ETV1,"1.16 fold enrichment (6-mer frequency, TF over GST control)"
